Sampled rows, rich in hits. Any-hit rate of the full collection: about 2.4%.
Prx2 Sm inh – inhibitors of Schistosoma mansoni peroxiredoxin 2; S. mansoni Prx2 activity coupled to TGR/GSH (TGR is thioredoxin glutathione reductase), NADPH fluorescence loss, qHTS; Potency, µM; 65,000 compounds, 0.07% hits
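Prx2 inhibition was measured as reduced NADPH consumption when electrons flowed from NADPH through TGR and glutathione to Prx2 and H2O2. Plates were read kinetically over 8 min; enzyme reagents were held at 4 deg C during dispensing.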
AmpC inh no det – inhibitors of E. coli AmpC beta-lactamase without detergent; P00811; AmpC nitrocefin hydrolysis, absorbance 480 nm, no detergent; Potency, µM (top dose mostly 28.7 µM), for inactives: top-dose activity change, negative = inhibition; 71,000 compounds, 1.8% hits; AID 585; further: % of control where 0% means no effect
Target sequence (P00811 whole entry, looked up): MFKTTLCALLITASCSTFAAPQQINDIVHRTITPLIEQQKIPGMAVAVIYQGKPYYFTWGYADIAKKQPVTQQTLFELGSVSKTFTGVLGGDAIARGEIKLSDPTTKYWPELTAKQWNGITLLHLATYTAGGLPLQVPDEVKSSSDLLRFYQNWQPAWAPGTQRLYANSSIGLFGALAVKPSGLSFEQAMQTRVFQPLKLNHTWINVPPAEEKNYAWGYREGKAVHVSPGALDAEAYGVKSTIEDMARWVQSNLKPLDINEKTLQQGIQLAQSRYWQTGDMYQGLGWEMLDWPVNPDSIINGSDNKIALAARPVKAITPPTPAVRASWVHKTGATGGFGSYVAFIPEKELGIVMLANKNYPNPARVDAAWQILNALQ
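AmpC, 20 mM phosphate pH 7.0; 15 min cpd preinc, RT; start with nitrocefin (800 uM stock); A480 kinetic read, 20 s intervals, 4 min. No-enzyme wells = negative control.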
AmpC inh det – AmpC beta-lactamase inhibition, detergent assay; P00811; AID 584; 71,000 compounds, 0.09% hits; Potency, µM (titrated, usually from 28.7 µM), for the others: at the highest dose activity change, negative = inhibition; purified AmpC, nitrocefin hydrolysis with detergent; active means well fitted curve in the direction sought with a large enough effect; inconclusive means small, poorly fitted or top-dose-only effect; further: on the % scale 0 is the no-effect control and ±100 the full control effect
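E. coli AmpC (5.3 nM) in 20 mM phosphate pH 7.0 with 0.01% Triton X-100, preincubated 15 min RT with compound; nitrocefin (2 uL of 800 uM stock) hydrolysis followed by 480 nm absorbance every 20 s over 4 min.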
Anthrax LT inh – anthrax lethal toxin internalization inhibition; AID 912; 70,000 compounds, 0.67% hits; Potency, µM (doses to about 40 µM), without a hit: top-dose activity change, negative = inhibition, hits mostly inhibitors; Cells, anthrax lethal toxin internalization, FRET ratio (460/530); further: on the % scale 0 is the no-effect control and ±100 the full control effect; nearly all actives have a fitted effect of over 50% in size
Active calls of the source: *; ? = inconclusive; / = not tested or not shown; [ ] = dose if it differs, or a comment. Unless noted, the call rests on the fitted dose curve. Potency means the concentration at half of the fitted maximal effect.

SMILES	Prx2 Sm inh	AmpC inh no det	AmpC inh det	Anthrax LT inh
CCc1ccc(C2C(C#N)=C(N)SC(N)=C2C#N)cc1	/	-16.0%	-6.9%	12.6µM*
O=C(COC(=O)c1cc(-c2ccco2)nc2ccccc12)NCc1ccc2c(c1)OCO2	>57	12.6µM*	-11.8%	?
CC1(C)S[C@@H]2[C@H](NC(=O)[C@@H](N)c3ccc(O)cc3)C(=O)N2[C@H]1C(=O)O	>57	1.26µM*	0.316µM*	1.9%[3.58 µM]
CCc1cc2c(=O)n(Cc3ccco3)c(SCc3c(C)noc3C)nc2s1	>57	28.6%	6.7%	10µM*
O=C(c1cc(C(F)(F)F)cc(C(F)(F)F)c1)N1CCC2(CC1)CCN(c1ccccn1)CC2	>57	120.4%	-1.8%	-4.0%
O=C1C=CC2=C3c4cc(O)c(O)cc4C[C@@]3(O)COC2=C1O	>57	15.8µM*	-14.1%	25.1µM*
COC(=O)[C@@]1(Cc2ccc(OC)cc2)[C@H]2c3cc(C(=O)N4CCCC4)n(CCc4c[nH]c5cc(F)ccc45)c3C[C@H]2CN1C(=O)c1ccccc1	>57	100.1%	-4.2%	?
Nc1nc2c(c(=O)[nH]1)CN(CCCN1CCOCC1)CN2	?	7.7%[5.75 µM]	-2.3%[5.75 µM]	?
O=C1CC2(CCCC2)CC(=O)N1CCCCNC[C@H]1COc2ccccc2O1	>57	50.2%	-0.9%	-2.2%
CCOc1ccccc1NC1c2ccccc2C(=O)N1c1ccc(C)cn1 (configuration not stated)	>57	-3.1%	12.7%	-26.1%
Cc1ccc(S(=O)(=O)C2(C(=O)Nc3cccc(F)c3)CC2)cc1	>57	3.98µM*[single pt active]	11.3%	-13.6%
COc1ncc2nc(-c3cccs3)c(=O)n(C)c2n1	>57	8.1%	6.0%	?
Oc1ccc(Cc2nccc3cc(O)c(O)cc23)cc1O	>57	-9.9%[5.75 µM]	-2.5%[5.75 µM]	-17.0%[8 µM]
COc1cc(OC)cc([C@H](CNc2ncnc3c2ncn3[C@@H]2O[C@@H](CO)[C@H](O)[C@@H]2O)c2ccccc2C)c1	>57	156.3%	-3.6%	-5.4%
CO[C@H]1COC(=O)C/C=C\[C@@H](C)COC(=O)[C@@H](OCc2ccccc2)/C=C\[C@@H]1C	/	/	/	-12.9%[8 µM]
COc1ccc2c(c[n+](C)c3c4cc5c(cc4ccc23)OCO5)c1OC	>57	20.3%	-3.0%	25.1µM*
CCOC(=O)c1cc(-c2ccc(F)cc2)n(CC(=O)Nc2nccs2)c1C	>57	3.16µM*[single pt active]	9.7%	10µM*
CC(=O)N1CSCC1C(=O)N1CCN(c2ccc(N3CCOCC3)nn2)CC1 (configuration not stated)	/	2µM*[single pt active]	12.3%	4.4%
COc1ccc(C(=O)N2CCC3(CC2)CN(C(=O)NC(C)C)C3)cc1	>57	12.4%	1.4%	6.3%
Clc1ccccc1CNCC1CCC(CNCc2ccccc2Cl)CC1 (configuration not stated)	>57	18.6%	-0.2%	3.98µM*
CC[C@H]1CN2CCc3cc(OC)c(OC)cc3[C@H]2C[C@@H]1C[C@H]1NCCc2c1[nH]c1ccc(O)cc21	>57	13.2%[5.75 µM]	-4.3%[5.75 µM]	?
CN(Cc1ccco1)c1ccnc(-c2cccc(C#N)c2)n1	>57	65.0%	9.7%	?
CN1CCN(C2=C(Cl)C(=O)N(c3ccc(Cl)c(Cl)c3)C2=O)CC1	/	-12.7%	-2.3%	7.94µM*
C[C@H]1C2=C3C(CC[C@H]4C(OCc5ccc(F)cc5C(F)(F)F)OC[C@](C)([C@@H]34)N(C(=O)OC(C)(C)C)C2)C2COC(=O)OCC21 (some centres not stated)	>11.4	111.0%	-0.2%	?
Cc1cc(/C=N/n2cnnc2)c(C)n1-c1cccc(Cl)c1	/	52.3%	-3.0%	12.4%
SMILES	Prx2 Sm inh	AmpC inh no det	AmpC inh det	Anthrax LT inh
COc1ccc(CNC(=O)CS(=O)Cc2nc(-c3ccc(C)cc3)oc2C)cc1 (configuration not stated)	>57	114.3%	11.0%	-24.7%
CC1CCN(c2nc3c(c(=O)[nH]c(=O)n3C)n2Cc2ccccc2)CC1	>57	-0.3%	10.2%	21.2%
O=C1C2CC=CCC2C(=O)N1SC(Cl)(Cl)Cl (configuration not stated)	/	?	-3.5%	3.16µM*
CCOC(=O)C1Cn2c(nc3c(c2=O)C2(CCCC2)Cc2ccccc2-3)S1 (configuration not stated)	/	71.4%	-3.7%	?
O=c1cc(-c2cccc(O)c2)oc2c(O)c(O)ccc12	>57	?	-7.9%	?
COc1ccc(CC[N@+]2(C)COc3cc4oc(=O)cc(C)c4cc3C2)cc1OC	>57	-1.6%[5.75 µM]	5.4%[5.75 µM]	8.4%[8 µM]
OCC(CO)(CO)N=Cc1cc(Br)ccc1O	>57	-6.5%	3.7%	-19.8%
COC(=O)C/C=C\[C@H](C)[C@@H](OC)c1ccccc1Br	/	/	/	-5.1%[0.32 µM]
COC(=O)c1ccccc1NC(=O)Nc1nnc(N2CCCCC2C)s1 (configuration not stated)	>57	3.98µM*[single pt active]	11.6%	1.26µM*
CCC(C)c1ccc2oc(-c3ccc(NC(=O)c4ncn[nH]4)cc3)nc2c1 (configuration not stated)	>57	12.6µM*[single pt active]	-4.5%	?
Cc1cc(-c2ccccc2)n2ncc(C#N)c2n1	>57	3.98µM*[single pt active]	13.1%	-12.8%
CCC(C)NC(=O)CS(=O)Cc1nc(-c2cccc(C)c2)oc1C (configuration not stated)	>57	3.98µM*[single pt active]	12.8%	-3.5%
COc1cccc(-c2cncnc2NCc2ccccc2)c1	>57	12.6µM*	10µM*	?
O=C(Oc1cc2oc(=O)c3c(c2cc1Cl)CCCC3)c1ccco1	18.7*	-6.6%	6.9%	?
COc1ccc2c(c1)c(CC(=O)O)c(C)n2C(=O)c1ccc(Cl)cc1	>57	-0.9%	3.3%	?
Cc1c(C)n(C)c2ccc(C(=O)NCc3cccs3)cc12	>57	3.98µM*[single pt active]	15.4%	?
CC[C@@H]1CN2CCc3cc(OC)c(OC)cc3[C@H]2C[C@@H]1C[C@H]1NCCc2cc(OC)c(OC)cc21	>57	/	/	0.02µM*
COc1cccc(Nc2ncc3ncc(=O)n(C[C@H]4CCCO4)c3n2)c1	>57	53.8%	-2.7%	6.5%
Cn1cc(C(=O)c2ccc(Cl)cc2)cc1-c1nc2ccccc2n1C	>57	35.0%	18.1%	12.6µM*
O=C(Nc1nc(-c2ccc(S(=O)(=O)N3CCCC3)cc2)cs1)c1ccco1	>57	-8.0%	-1.8%	/
O=C(Cn1cnc2sc(-c3ccccc3)cc2c1=O)NCc1ccco1	>57	5.01µM*	18.4%	-25.5%
Cc1cccc(-c2nc(CS(=O)CC(=O)NC3CCCC3)c(C)o2)c1 (configuration not stated)	>57	3.98µM*[single pt active]	10.7%	-0.4%
CCC(=O)N1CCc2cc(S(=O)(=O)NC(Cc3ccccc3)C(=O)NC3CCCC3)ccc21 (configuration not stated)	>57	17.8%	-3.4%	5.5%
COc1ccc2cc3cc(C(=O)NCc4ccc5c(c4)OCO5)oc3nc2c1	>57	2.6%	-2.4%	8.9%
O=C(O)Cc1[nH]cnc1C(=O)O	>57	-12.5%[5.75 µM]	0.5%[5.75 µM]	1.6%[8 µM]
Cc1ccc(O)c(C(=O)CC(=O)c2cccc(F)c2)c1	/	2.6%	-0.9%	?
COc1ccc(N2CCN(C(=O)c3cc4c(-c5ccc(Cl)cc5)nn(C)c4s3)CC2)cc1	>57	3.98µM*[single pt active]	11.6%	?

High-throughput results deposited in PubChem BioAssay by National Center for Advancing Translational Sciences (NCATS).
